ELG1 repair inh: ELG1-dependent DNA repair inhibition; HEK293T ELG1-luciferase reporter, luminescence, 16 h; DNA damage induced by 5-fluorouridine; Potency, µM (doses to about 46.1 µM), inactives show at the top dose activity change, negative = inhibition, hits mostly inhibitors; 330,000 compounds, 2.3% hits; AID 504467; further: potency means the concentration at half of the fitted maximal effect; nearly all actives have a fitted effect of over 55% in size
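Overnight (16 hr) co-exposure of 2,000 cells/well to 5-fluorouridine and compound at 37 °C preceded detection. Luciferase was quantified via ONE-Glo luminescence; loss of signal denotes inhibition.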
Gal4-VP16 FLuc: inhibits Gal4-VP16 luciferase reporter, ROR gamma counter-screen; Drosophila S2 Gal4-VP16 UAS-luciferase, luminescence, 20 h; 310,000 compounds, 3.5% hits; Potency, µM (doses to about 53.6 µM), inactives show at the top dose activity, negative = inhibition, usual class: inhibitors;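 further: Gal4-VP16 expression switched on by copper sulfate through the metallothionein promoter; potency means the concentration at half of the fitted maximal effect; nearly all actives have a fitted effect of over 50% in size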
IL-1B inflam inh: inhibitors of inflammasome signaling (IL-1 beta secretion). 360,000 compounds, 4.7% hits. THP-1 LPS/ATP IL-1B secretion, AlphaLISA, 16 h; active compounds read low. AID 743279. activity change, % at 57.5 µM; in the data active means activity change below about -50%; inconclusive means mostly about -30% to -49%
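THP-1 cells pretreated 1 hr with compounds (up to 57.5 uM final), then stimulated with LPS (250 ng/mL final) plus ATP (1.25 mM final); secreted IL-1B measured by AlphaLISA after 16 hr, decreased signal indicating inhibition.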
DT40 TDP1 no CPT: qHTS for Inhibitors of human tyrosyl-DNA phosphodiesterase 1 (TDP1): qHTS in cells in absence of CPT | DT40 Tdp1-/- hTDP1 cells, no CPT, ATP luminescence, 48 h | AID 686978, 2013 | Potency, µM (series often up to 46.2 µM), for inactives: at the highest dose activity change, negative = growth inhibition, most hits filed as inhibitors | 420,000 compounds, 15% hits; further: potency means the concentration at half of the fitted maximal effect; nearly all actives have a fitted effect of over 55% in size
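Seeded 400 DT40-hTDP1 cells/well (vehicle DMSO, no 20 nM CPT); pinned compounds; ≥48 hr at 37 °C; CellTiter-Glo luminescence as viability measure.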
RORg inh: inhibitors of mouse ROR gamma transcriptional activity; AID 2551; P51450; 310,000 compounds, 5.4% hits; Drosophila S2 Gal4-RORgamma UAS-luciferase reporter, 20 h; Potency, µM (series often up to 53.6 µM), inactives show at the top dose activity change, negative = inhibition, usual class: inhibitors; further: potency means the concentration at half of the fitted maximal effect; nearly all actives have a fitted effect of over 60% in size
Target sequence (P51450 whole entry, looked up, the tested form may be a part): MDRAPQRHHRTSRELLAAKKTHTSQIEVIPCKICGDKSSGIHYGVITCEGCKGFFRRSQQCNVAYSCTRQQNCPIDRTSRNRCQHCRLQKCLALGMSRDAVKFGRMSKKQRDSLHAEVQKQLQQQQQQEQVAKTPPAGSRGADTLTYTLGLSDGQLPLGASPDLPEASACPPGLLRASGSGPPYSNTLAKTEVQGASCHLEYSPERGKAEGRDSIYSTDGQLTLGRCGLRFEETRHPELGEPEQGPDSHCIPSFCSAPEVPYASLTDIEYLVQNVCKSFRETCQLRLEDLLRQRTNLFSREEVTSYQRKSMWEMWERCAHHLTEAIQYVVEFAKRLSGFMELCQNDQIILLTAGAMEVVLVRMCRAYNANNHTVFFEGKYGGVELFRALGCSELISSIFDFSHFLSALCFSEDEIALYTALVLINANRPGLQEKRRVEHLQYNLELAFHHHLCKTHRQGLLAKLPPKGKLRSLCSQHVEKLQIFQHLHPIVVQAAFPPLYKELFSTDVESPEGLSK
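Read-out: Photinus luciferase luminescence; inhibitors lower reporter signal. Insect Schneider cells with Gal4-ROR gamma fusion under metallothionein promoter, UAS reporter; 700 uM final copper sulfate induction, 20 hr, ambient temperature.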
DT40 TDP1 CPT: DT40-hTDP1 cell growth loss with CPT. chicken DT40 Tdp1-/-;hTDP1 cells + 20 nM CPT, ATP luminescence, 48 h. Potency, µM (doses to about 46.2 µM), for inactives: top-dose activity change, negative = growth inhibition, most hits filed as inhibitors. 420,000 compounds, 12% hits. AID 686979; further: potency means the concentration at half of the fitted maximal effect; nearly all actives have a fitted effect of over 55% in size
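Chicken DT40 Tdp1-/- cells stably complemented with human TDP1 were seeded at 400 cells/well in medium containing 20 nM camptothecin, exposed to pin-transferred compounds, and grown at 37 °C for at least 48 hr. Viability was read as ATP luminescence.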
An asterisk follows results filed as active; ? = inconclusive; . = no result given; [ ] = another dose, or the depositor's remark. Compounds with a hit are over-represented: about 21% of the library has one in this group of screens. Unless noted, the call rests on the fitted dose curve; in most records, active means well fitted curve in the direction sought with a large enough effect; inconclusive means small, poorly fitted or top-dose-only effect, or another doubt; inactive means no such curve, though single readings can be large; an effect the other way counts as inactive or inconclusive. On the % scale 0 is the no-effect control and ±100 the full control effect.

SMILES | ELG1 repair inh | Gal4-VP16 FLuc | IL-1B inflam inh | DT40 TDP1 no CPT | RORg inh | DT40 TDP1 CPT
Cc1ccc(C(=O)/C=C2\NCC(C)NC2=O)cc1 (stereo unspecified) | ? | 10µM* | -22 | -20% | 8.9µM* | -13%
NC(c1ccccc1)c1csc(Nc2ccc(C(=O)NCCCO)cn2)n1 (stereo unspecified) | . | . | 7 | 2% | . | -18%
COc1ccc(-c2cc(C(F)(F)F)n3nc(C(=O)Nc4cccc(C(F)(F)F)c4)c(Br)c3n2)cc1 | . | . | . | ? | . | 13µM*
COc1ccccc1NC(=O)c1nc(S(=O)(=O)Cc2ccccc2)ncc1Cl | ? | 5µM* | -102* | 1.6µM* | 7.1µM* | 1.3µM*
COc1cccc(CNC(=O)[C@@H]2CCCN2C(=O)[C@H]2CCCCN2C(=O)c2cccs2)c1 | . | . | -8 | -7% | . | -7%
COc1ccc(S(=O)(=O)NCCSCc2ccc(Cl)cc2)cc1NC(C)=O | -22% | . | -15 | 26µM* | . | ?
CCOc1ccccc1/C=C/c1onc(C)c1S(=O)(=O)N1CCC(C(=O)NC(C)(C)C)CC1 | ? | -7% | -4 | ? | -11% | ?
O=Cc1cccc(Br)c1 | . | -7% | . | . | 1% | .
CC[C@]12c3[nH]c4ccc(OC)cc4c3CCN1C(=O)C(CC(=O)NCC13CC4CC(CC(C4)C1)C3)C[C@@H]2C(=O)N1CCN(C(=O)C2CC2)CC1 (stereo partly specified) | -10% | . | -26 | ? | . | ?
Fc1ccc(NC(=S)NCc2cccnc2)cc1 | 7% | 4%[10 µM] | 18 | -4% | 11% | 18%
COc1cc(=O)n2c(c1C(=O)N(C)Cc1nccs1)CCN(Cc1c(F)ccc(F)c1F)CC2 | . | . | . | -2% | . | 6%
Cc1ccc2oc(=O)c3cnn(CC(=O)N4CCN(c5ccccc5F)CC4)c3c2c1 | . | . | . | 21µM* | . | ?
CCc1nc2ccccc2nc1N1CCN(S(=O)(=O)c2c(C)cc(Cl)cc2C)CC1 | ? | -18% | 78 | -24% | 20% | -26%
Cc1ccc2cc(C)c(SCC(=O)NCc3ccco3)nc2c1 | 5% | 26% | 4 | ? | ? | -24%
COc1ccc(-c2c(-c3ccsc3)oc(=O)c3cc(OC)c(OC)cc23)cn1 | ? | . | -2 | ? | . | ?
Cc1cc(C)c2nc(NC(=O)c3ccc(S(=O)(=O)N4CCC(C)CC4)cc3)sc2c1 | . | . | . | -6% | . | -19%
O=C(c1cnccn1)N1CCC2(CC1)CN(c1ccncc1)C2 | . | -7% | . | -11% | -7% | -1%
Cc1ccc(NC(=O)CN(C)C(=O)Cn2ncc(Cl)c(Cl)c2=O)cc1 | ? | -9% | -105* | 2.6µM* | 16% | 3.3µM*
COc1ccc(C(NC(=O)CN2C(=O)NC3(CCc4ccccc43)C2=O)c2ccc(OC)cc2)cc1 (stereo unspecified) | ? | . | -64* | ? | . | ?
N/C(=N\OC(=O)COc1ccc2ccccc2c1)c1ccccn1 | ? | -85% | -58* | -10% | ? | -1%
CC(C)(C)NCC(O)COc1cccc2c1CCC(=O)N2 (stereo unspecified) | 11% | . | 31 | 13% | . | 12%
c1ccc(Cc2nc3ccccc3s2)cc1 | . | . | 6 | -17% | . | -10%
Cc1ccc(NC(=O)c2oc3ccc(S(=O)(=O)N4CCCCC4)cc3c2C)c(C)c1 | . | . | . | -22% | . | -11%
S=C(NCc1cccc(Cl)c1)NC1CCCCC1 | -13% | 14µM* | -18 | ? | 2.8µM* | -13%
Cc1csc(=O)n1CC(=O)OCC(=O)c1c(N)n(CC(C)C)c(=O)n(C)c1=O | ? | . | 12 | 23µM* | . | ?
CC(OC(=O)CN1C(=O)NC2(CCCC2)C1=O)c1ccc(F)cc1 (stereo unspecified) | -13% | . | -4 | 15% | . | -16%
